In PubChem BioAssay:
For part of these data: Potency and affinity values are given separately. Calls of active or inactive are those of the source. Unless noted, the rule behind the calls is not given here.

What was measured:
[1] = tested on: XIP peptide (Xip251-270) binding; experiment: small-molecule binders of XIP peptide, primary screen, biochemical, small-molecule microarray, fluorescence 635/667 nm, 0.1 µg/mL protein (AID 1182); settings: fluorescent protein binding, 635 nm, higher = more signal, called active from +8 up or from −8 down
[2] = tested on: XIP peptide (Xip251-270); experiment: small-molecule binders of XIP peptide, primary screen, biochemical, small-molecule microarray, fluorescence 635/667 nm, 0.5 µg/mL protein (AID 1183); settings: small-molecule microarray binding, fluorescence 635 nm; higher = more signal
[3] = Plasmodium falciparum growth inhibition, primary screen, strain 3D7, DAPI fluorescence, 100 nL (AID 1184);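 note: parasites grown inside human red blood cells in medium with human serum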; settings: P. falciparum 3D7 growth, 3 d, higher = more signal
[4] = biological target: Homeobox protein Hox-A13 (Mus musculus) (UniProt Q62424); experiment: inhibitors of HoxA13-DNA binding, primary screen, biochemical, fluorescence polarization, labeled oligonucleotide (AID 1185); settings: 15 min, higher = more signal, called active from +8 up or from −8 down
[5] = inhibitors of hydroxyurea-induced Chk1 phosphorylation, primary screen, imaging, HeLa, phospho-Chk1 antibody, percent positive cells (AID 1186); settings: hydroxyurea-induced phospho-Chk1 immunofluorescence imaging, higher = more signal
[6] = inhibitors of hydroxyurea-induced Chk1 phosphorylation, primary screen, imaging, HeLa, phospho-Chk1 nuclear intensity (AID 1187); settings: hydroxyurea-induced phospho-Chk1 immunofluorescence imaging, higher = more signal
[7] = inducers of Cryptococcus neoformans cell lysis, dose response, AK release luminescence, cherry-picks (AID 687000;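 active = fitted dose curve reaches 40% lysis signal rise at or below the highest valid concentration tested for that sample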;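 note: luminescent detection of adenylate kinase leaking from lysed yeast; 0% = median neutral control signal and 100% = double that signal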); settings: C. neoformans lysis, adenylate kinase release luminescence, 4 h, 100% = twice the neutral-control signal; series mostly up to 15 µM
[8] = HepG2 cell cytotoxicity, dose response, cytotoxicity control, cherry-picks, set 2 (AID 687002;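 active = a dose-response fit showing signal loss, with half-maximal concentration no higher than twice the top tested dose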); settings: HepG2 viability, ATP luminescence (CellTiter-Glo), 48 h; series mostly up to 26 µM
[9] = HeLa cell cytotoxicity, dose response, cytotoxicity control, ATP luminescence, cherry-pick samples (AID 687004;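 active = a fitted half-maximal concentration no higher than twice the top valid tested dose, with signal falling as cells die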;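 note: 0% = neutral control median and -100% = staurosporine 10 µM control median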); settings: HeLa viability, ATP luminescence (CellTiter-Glo), 48 h; series mostly up to 26 µM

Chain of Homeobox protein Hox-A13 (Mus musculus) (Q62424 whole entry, looked up): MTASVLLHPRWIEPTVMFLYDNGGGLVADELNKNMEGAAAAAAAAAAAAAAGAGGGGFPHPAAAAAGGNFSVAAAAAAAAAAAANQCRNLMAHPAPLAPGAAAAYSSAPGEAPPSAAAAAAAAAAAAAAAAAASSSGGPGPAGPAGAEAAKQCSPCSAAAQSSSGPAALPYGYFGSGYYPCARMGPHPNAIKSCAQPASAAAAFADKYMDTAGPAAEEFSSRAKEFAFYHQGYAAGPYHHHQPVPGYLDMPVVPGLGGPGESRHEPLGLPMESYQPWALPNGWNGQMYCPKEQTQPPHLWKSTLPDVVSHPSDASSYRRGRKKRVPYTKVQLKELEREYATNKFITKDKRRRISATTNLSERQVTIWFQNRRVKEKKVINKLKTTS

SMILES | composite z-score [1] | composite z-score [2] | z-score [3] | z-score [4] | z-score [5] | z-score [6] | outcome [7] | outcome [8] | outcome [9]
O=C1O[C@@H](c2ccccc2)[C@@H](c2ccccc2)N2[C@@H](c3ccc(O)cc3)[C@]3(C(=O)Nc4ccc(C#CC5(O)CCCCCC5)cc43)[C@@H](C(=O)Nc3nc4ccccc4s3)[C@H]12 | 1.8 (inactive) | 0.756 | -0.697 | -0.586 (inactive) | -0.44 (inactive) | -0.169 (inactive) | – | – | –
CCCC=C(CCC)[C@@H](NC(=O)c1ccccc1)c1ccccc1 | -1.3 (inactive) | -0.905 | -0.639 | -0.832 (inactive) | -0.442 (inactive) | -0.784 (inactive) | – | – | –
CCc1cccc(NC(=O)O[C@H]2[C@H](OC(=O)Nc3ccccc3)[C@@H](OC(=O)Nc3ccccc3)[C@@H](OC)O[C@@H]2CO)c1 | 0.652 (inactive) | 0.886 | -2.16 | -5.07 (inactive) | -0.235 (inactive) | -0.0949 (inactive) | – | – | –
C/C(=N\O)C(=O)NCCCCCNC(=O)OCc1ccccc1 | 0.759 (inactive) | 0.58 | 0.574 | -0.408 (inactive) | -0.103 (inactive) | -0.394 (inactive) | – | – | –
COCC(=C=CC[C@H](O)c1ccc(OCCO)cc1)C[C@H](O)c1ccccn1 | 0.495 (inactive) | -0.246 | -1.14 | -5.63 (inactive) | -0.215 (inactive) | -0.0412 (inactive) | – | – | –
O=C(NCC(F)(F)F)[C@@H]1c2ccccc2C(=O)N(Cc2ccccc2Cl)[C@H]1c1ccc(CO)cc1 | 0.0987 (inactive) | 0.0561 | -0.472 | -2.37 (inactive) | 0.178 (inactive) | 0.449 (inactive) | – | – | –
O=C1O[C@H](c2ccccc2)[C@H](c2ccccc2)N2[C@H]1[C@@H](C(=O)Nc1nc3ccccc3s1)[C@]1(C(=O)Nc3ccc(C#CC4(O)CCCCCC4)cc31)[C@H]2c1ccc(O)cc1 | 2.76 (inactive) | 0.844 | -0.416 | -1.04 (inactive) | 0.313 (inactive) | 0.634 (inactive) | – | – | –
CC(C)C[C@@H]1NC(=O)[C@H]2C[C@@H](C(=O)NCCCCCC[N+](C)(C)C)[C@@H](c3ccc(O)cc3)N2C1=O | 0.28 (inactive) | 0.608 | 1.17 | -3.14 (inactive) | 0.554 (inactive) | 0.61 (inactive) | – | – | –
C[C@H]1NC(=O)[C@@H](C)NC(=O)[C@@]23C(=O)N[C@@H](Cc4ccccc4)C2[C@H](C)[C@@]2(C)O[C@H]2C3/C=C/C/C=C\CNC1=O (some centres not stated) | 0.378 (inactive) | -0.166 | -0.428 | -3.98 (inactive) | -0.318 (inactive) | 0.412 (inactive) | – | – | –
CCOC(=O)C1=CC[C@@H](c2ccc(-c3ccc(OCc4ccccc4)cc3)c(OC)c2)N(S(=O)(=O)c2ccc(C)cc2)[C@H]1c1ccccc1 | 0.525 (inactive) | 0.6 | -1.94 | -0.242 (inactive) | -1.04 (inactive) | -0.995 (inactive) | – | – | –
CC(C)N1CC=CC23O[C@@H]4/C=C\CCCOC(=O)C4[C@H]2C(=O)N(CCO)[C@@H]3C1=O (some centres not stated) | 1.85 (inactive) | 0.122 | -0.348 | -5.41 (inactive) | -1.32 (inactive) | -0.544 (inactive) | – | – | –
[N-]=[N+]=NCc1ccccc1C[C@]1(C(=O)N2CCCCC2)N=C(c2ccc(OCCCO)cc2)O[C@H]1c1ccccc1CN=[N+]=[N-] | 1.52 (inactive) | 0.811 | -2.32 | 1.1 (inactive) | -0.0016 (inactive) | 0.164 (inactive) | – | – | –
COc1cc(CO)cc(I)c1O[C@H]1C=C(C(=O)NCCO)C[C@@H](N(CC2CCCCC2)C(=O)c2cc3ccccc3oc2=O)[C@@H]1O | 0.193 (inactive) | 0.24 | 1.04 | -6.1 (inactive) | 0.113 (inactive) | 0.194 (inactive) | inactive | inactive | inactive
Cc1ccc(S[C@]2(C(=O)NC3CC3)CC(=O)N(Cc3cc(C(F)(F)F)cc(C(F)(F)F)c3)[C@@H]2c2ccc(CO)cc2)cc1 | 0.503 (inactive) | -0.0124 | -0.442 | -2.7 (inactive) | -0.144 (inactive) | -0.0725 (inactive) | – | – | –
C=C(COC)/C(=C/C[C@H](OC(C)=O)c1ccc(OCCO)cc1)c1cnc2ccccc2c1 | 0.878 (inactive) | 0.0356 | -3.08 | -3.6 (inactive) | -0.619 (inactive) | -0.632 (inactive) | – | – | –
Cc1ccc(S[C@]2(C(=O)O)CC(=O)N(Cc3ccccc3)[C@@H]2c2ccc(CO)cc2)cc1 | -0.242 (inactive) | -0.655 | -0.254 | -2.96 (inactive) | -0.947 (inactive) | -1.23 (inactive) | – | – | –
CCCC[C@H]1OB(O)C[C@H]2C1=C(COC)C[C@H]1C(=O)N(Cc3ccccc3)C(=O)[C@H]12 | 0.2 (inactive) | 0.0845 | -0.386 | -6.5 (inactive) | -0.669 (inactive) | -0.331 (inactive) | – | – | –
CC(C)[C@H]1NC(=O)[C@@]23C(=O)N[C@@H](Cc4ccccc4)C2[C@H](C)[C@@]2(C)O[C@H]2C3/C=C/C/C=C\CNC(=O)[C@H](C)NC1=O (some centres not stated) | -0.311 (inactive) | -0.791 | -0.162 | -6.31 (inactive) | 0.126 (inactive) | 0.42 (inactive) | – | – | –
COCCOC(=O)N1C(=O)[C@@]2(c3cc(C#CCNC(N)=O)ccc31)[C@H](C(=O)N1CCCCCCC1)[C@H]1C(=O)O[C@H](c3ccccc3)[C@H](c3ccccc3)N1[C@@H]2c1ccccc1OCCO | 0.252 (inactive) | 0.276 | -1.87 | 3.73 (inactive) | -0.0292 (inactive) | -0.349 (inactive) | – | – | –
CC(C)(C)OC(=O)CC[C@@]1(C(=O)NCc2ccccc2)N=C(c2ccc(OCCCO)cc2)O[C@@H]1c1ccccc1 | 1.59 (inactive) | 0.93 | -2.25 | -5.51 (inactive) | -1.17 (inactive) | -1.29 (inactive) | – | – | –
CC(=O)NCCCC[C@@H]1NC(=O)[C@@H]2C[C@H](C(=O)NCCCCCCN(C)C)[C@H](c3ccc(O)cc3)N2C1=O | 1.9 (inactive) | 0.852 | -0.289 | -0.0113 (inactive) | 0.313 (inactive) | 0.54 (inactive) | – | – | –
COc1cc2c(cc1OC)CN(C(=O)[C@H]1[C@@H]3C(=O)O[C@@H](c4ccccc4)[C@@H](c4ccccc4)N3[C@@H](c3ccc(O)cc3)[C@]13C(=O)Nc1ccc(C#CC4(O)CCCCCC4)cc13)CC2 | 3.38 (inactive) | 0.838 | -1.51 | -1.42 (inactive) | -0.0159 (inactive) | 0.0808 (inactive) | – | – | –
C=C(CCCC)C(=O)CC[C@@H](OC(C)=O)c1ccccc1OCCO | 0.144 (inactive) | -1.02 | -1.77 | -4.53 (inactive) | -0.21 (inactive) | -0.223 (inactive) | – | – | –
COc1ccc([Si](C)(C)[C@@H]2[C@@H](CCO)O[C@]3(C(=O)N(Cc4ccccc4)c4ccccc43)[C@H]2C)cc1 | 0.151 (inactive) | 0.283 | -1.96 | 0.563 (inactive) | -0.0106 (inactive) | 0.402 (inactive) | – | – | –
